An excerpt weighted towards active compounds, which were near 13% of everything screened.
CHX counter: affects cycloheximide protein synthesis inhibition readout, counter-screen; cell reporter, cycloheximide protein synthesis inhibition counterscreen; max response, %; 300,000 compounds, 12% hits; AID 2314; in the data active = max response mostly above about 13%, no sharp cut-off; inactive = mostly below about 14%; also: read at 38.3 µM for the half of the compounds with a filed dose; 0% is about no effect
HCV inh: inhibitors of hepatitis C virus infection; Huh7.5.1 HCVcc-Cre infection, luciferase reporter, 44 h; Potency, µM (series often up to 41.8 µM), for inactives: at the highest dose activity change, negative = inhibition, usual class: inhibitors; 340,000 compounds, 3.4% hits; AID 651820; active = well fitted inhibition curve with a large enough effect; inconclusive = small, poorly fitted or top-dose-only effect, or another doubt; inactive = no such curve, though single readings can be large or run the other way; also: potency is read from the fitted curve at half-maximal effect; % is scaled to controls: 0 for no effect and ±100 for the full control effect
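Reporter virus HCVcc-Cre (~0.5 moi) infects cells exposed to compound; seeding density 1,000 cells/well with 4 h settling beforehand. Luminescence, 15 sec read, taken 44 h post-infection following a 15 min RT substrate incubation.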
Marburg entry inh: blocks Marburg virus binding to or entry into cells; Marburg virus pseudotyped entry inhibition, cell reporter; Potency, µM (titrated, usually from 37.8 µM), inactives show at the highest dose activity change, negative = inhibition, most hits filed as inhibitors; 300,000 compounds, 1.8% hits; calls by dose curve; tested in HEK293 cells; also: potency is read from the fitted curve at half-maximal effect; % is scaled to controls: 0 for no effect and ±100 for the full control effect
FMDV antiviral: blocks foot and mouth disease virus. FMDV antiviral cell-based qHTS. AID 1159524. 410,000 compounds, 1.2% hits. Potency, µM (titrated, usually from 57.9 µM), for inactives: at the top dose activity change, negative = inhibition, most hits filed as inhibitors; calls by dose curve; tested in HEK293T cells; also: read-out not given here; potency is read from the fitted curve at half-maximal effect; % is scaled to controls: 0 for no effect and ±100 for the full control effect; nearly all actives have a fitted effect of over 45% in size
Shiga toxin inh: inhibitors of Shiga toxin in Vero cells; Vero cells, Shiga toxin protein synthesis inhibition reporter; inhibition, % at 38.7 µM; 290,000 compounds, 9.2% hits; in the data active = inhibition mostly above about 28%, no sharp cut-off; inactive = mostly below about 43%; also: 0% is about no effect
Lassa entry inh: blocks Lassa virus binding to or entry into cells | Lassa virus pseudotype entry inhibition, cell reporter | Potency, µM (doses to about 37.9 µM), without a hit: top-dose activity change, negative = inhibition, actives largely listed as inhibitors | 300,000 compounds, 1.2% hits; calls by dose curve; tested in HEK293 cells; also: potency is read from the fitted curve at half-maximal effect; % is scaled to controls: 0 for no effect and ±100 for the full control effect; nearly all actives have a fitted effect of over 50% in size
An asterisk follows results filed as active; ? = inconclusive; nt = not tested or not shown; + = active, no number; ! = a repeat was not active; [ ] = another dose, or the depositor's remark.

SMILES	CHX counter	HCV inh	Marburg entry inh	FMDV antiviral	Shiga toxin inh	Lassa entry inh
COc1cc(SC)ccc1C(=O)Nc1nccs1	28*	?	?	-47%	+	?
CSc1nnc(N2C(=O)C(O)=C(C(=O)c3ccc(C)o3)C2c2ccc(C)cc2)s1 (configuration not stated)	35*	?	nt	43%	95*	nt
CCCOc1ccc(N2C(=O)C3C4C=CC(CC4)C3C2=O)cc1 (configuration not stated)	-1	17%	nt	-11%	5	nt
Cc1ccc(C2=NS(=O)(=O)N(C)C(C(=O)NC3CCCC3)=C2)cc1	1	-21%	nt	-25%	-2	nt
Cc1ccc(Cl)cc1N1CCN(S(=O)(=O)c2cc(Br)cc3c2N(C(=O)C2CC2)CC3)CC1	nt	nt	13%[46.1 µM]	26%	nt	15%[46.1 µM]
CCn1c(C)nc2cc(C(=O)N/N=C/c3ccc(O)cc3)ccc21	-2	-1%	?	32%	11	?
COC(=O)CCCNC(=O)CCc1nnc(-c2ccc(-c3ccccc3)cc2)o1	nt	?	nt	8%	nt	nt
Nc1ccccc1N=Nc1ccccc1N	44*	-24%	nt	26%	51*	nt
Cc1ccc(NC(=O)c2cc3ccccc3cc2O)cc1	40*	?	nt	33%	79*	nt
COc1cccc(Nc2ccc(N3CCCCC3)cc2)c1OC	nt	nt	nt	26%	nt	nt
COC(=O)CCS(=O)(=O)c1nc(-c2ccccc2)cc(C(F)(F)F)n1	1	?	?	16µM*	-17	23µM*
N#C/C(=C\c1ccc[nH]1)C(=O)Nc1ccccc1Cl	33*	5%	2%[46.1 µM]	24%	61*	27%[46.1 µM]
Cc1ccc(O)c(C2=Nc3ccccc3C2(C)C)c1	49*	?	nt	43%	89*	nt
Cc1cccc(N=C2N=C(N)c3ccccc32)c1	-2	10%	?	18%	-13	?
C[C@H]1CN(C2CCCCC2)C(=O)[C@@H]1CC(=O)NCc1ccccc1	-2	3%	nt	7%	1	nt
Cc1ccc2nc(CSc3nc(C)ccc3C#N)[nH]c2c1	17*	?	2.3µM*	8.9µM*	21	1µM*
COc1cc(-c2csc(NC3CCCCC3)n2)cc(OC)c1OC	2	?	?	-30%	23	?
COc1ccccc1N1CCN(C(=O)C2CCN(S(=O)(=O)c3ccc4c(c3)CC(C)N4C(C)=O)CC2)CC1 (configuration not stated)	2	-20%	nt	-21%	6	nt
O=C(NCc1ccco1)C1CCN(C(=O)c2cc3sccc3n2Cc2ccc(Cl)cc2)CC1	-1	?	12µM*!	nt	-2	?
CCOC(=O)C1(CC2CC2)CCN(S(=O)(=O)C[C@]23CC[C@H](CC2=O)C3(C)C)CC1	-1	13%	-22%[46.1 µM]	20%	7	7%[46.1 µM]
CCN(CC)C(=O)c1cc2c(=O)c3cc(Cl)ccc3oc2nc1C	14	0%	28%[46.1 µM]	46%	14	4%
COc1cc(C(C[N+](=O)[O-])c2c(C)cc3ccccn23)ccc1O (configuration not stated)	-2	?	-22%[46.1 µM]	22µM*	-2	nt
COc1ccc(NC(=O)c2cc(OC)c(OC)c(OC)c2)cc1S(=O)(=O)N1CCCCC1	-9	?	-17%[46.1 µM]	?	3	?
CCOC(=O)c1cc(C)sc1NC(=O)c1ccc(Cl)s1	-3	-6%	-3%[46.1 µM]	11%	-11	-3%
Cc1cccc(-n2c(C)cc(/C=N/NC(=O)c3ccc(CN4CCOCC4)cc3)c2C)c1	4	10µM*	-4%	?	-4	-39%[14.3 µM]
SMILES	CHX counter	HCV inh	Marburg entry inh	FMDV antiviral	Shiga toxin inh	Lassa entry inh
O=C(CCl)Nc1cc(S(=O)(=O)N2CCCCCC2)ccc1Cl	-2	35µM*	?	?	-17	?
COc1ccc(OC)c(-c2nc(CN3CCN(C(=O)c4ccco4)CC3)c(C)o2)c1	-2	-17%	11%[46.1 µM]	18%	-8	-1%[46.1 µM]
CCN(CC)CCNC(=O)c1ccc(NC(=O)Cc2cccc3ccccc23)cc1	-5	?	11µM*	2%	14	-12%[46.1 µM]
CCCOc1cccc(NC(=O)c2cc(C)oc2C)c1	-4	10µM*	?	-7%	39	-3%
COc1ccc(-c2csc(N(CC(C)C)C(=O)c3ccco3)n2)cc1	12	-3%	?	-13%	nt	-51%[46.1 µM]
COc1ccc(N=c2cc(-c3ccc(O)cc3)oc3ccccc23)cc1	42*	?	8%	?	12*	-35%
COc1ccc(C(=O)/C=C/c2ccc(OC)c(O)c2)c(F)c1	68*	14µM*	?	0%	61*	-27%
CCOC(=O)c1c(NC(=O)c2nn(C)cc2[N+](=O)[O-])sc(C)c1C	-3	3.5µM*	6%[46.1 µM]	6%	-7	11%
COc1ccc(C)c2sc(N(CCCN(C)C)C(=O)c3ccc4c(c3)OCCO4)nc12	nt	?	?	-17%	nt	10µM*
O=C(CSc1nnc(Cc2ccccc2)o1)c1ccc2c(c1)OCO2	nt	-6%	6%[46.1 µM]	6%	nt	0%
CCCC(=O)NC(c1ccc(OC)c(OC)c1)c1cc(Cl)c2cccnc2c1O (configuration not stated)	-3	-26%	10µM*	-1%	1	?
Nc1nc(-c2ccc(Cl)cc2)nnc1-c1ccc(Br)cc1	52*	8%	?	12%	96*	9%[46.1 µM]
CCN(CC)CCOC(=O)C1(c2ccccc2)CCCC1	3	?	-28%	nt	-3	0%
O=C(CN1CCN(CCN2C(=O)c3cccc4cccc(c34)C2=O)CC1)c1ccc(F)cc1	5	14µM*	-10%	28%	17	-2%
CCOc1ccccc1C=NNC(=O)C(=O)NN=Cc1ccccc1OCC	nt	-18%	25%	0%	nt	-5%
CC(C)COc1cccc(-c2cc(C(=O)N/N=C/c3ccncc3)c3ccccc3n2)c1	16	?	2.8µM*	12%	-5	?
Cn1c(/C(C#N)=C/c2ccc(O)cc2)nc2ccccc21	50*	-11%	nt	16%	47*	nt
CCN1CCN(c2ncnc3c2cnn3-c2ccc(C)cc2C)CC1	0	-2%	nt	-9%	10	nt
CCCNC(=S)N1CCN(c2nc(-c3ccc(C)cc3)cs2)CC1	13*	13µM*	?	?	-2	-11%
Cc1cc(C)cc(C(=O)N2CC(C)SC2=Nc2cccc(S(=O)(=O)N(C)C)c2)c1 (configuration not stated)	-2	?	?	-25%	-12	?
CC(=O)c1sc(NC(=O)c2cccc(N3C(=O)CCC3=O)c2)nc1-c1ccccc1	nt	7%	23%	15%	nt	-5%
CN(C)CCCN(C(=O)c1ccc2c(c1)OCCO2)c1nc2ccccc2s1	nt	nt	nt	18%	nt	?
